# Assay outcomes: PubChem BioAssay, several laboratories
# ABCB6 inh 2: ABCB6 transporter inhibitors, primary screen, K562-ABCB6 cells, flow cytometry, MLPCN library. ATP-binding cassette sub-family B member 6 (Homo sapiens), Q9NP58. K562-ABCB6 porphyrin accumulation, 1 h; stronger effect = lower value. 360,000 tested, 0.19% active. fluorescence ratio to DMSO, % at 10 µM;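 active = fluorescence ratio to DMSO below 75%, the collection mean minus 3 SD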;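 also: signal is porphyrin accumulated inside mitochondria; 100% equals median channel fluorescence of DMSO control wells; lower ratio means ABCB6 inhibition with less porphyrin fluorescence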
# Target sequence (Q9NP58 whole entry, looked up): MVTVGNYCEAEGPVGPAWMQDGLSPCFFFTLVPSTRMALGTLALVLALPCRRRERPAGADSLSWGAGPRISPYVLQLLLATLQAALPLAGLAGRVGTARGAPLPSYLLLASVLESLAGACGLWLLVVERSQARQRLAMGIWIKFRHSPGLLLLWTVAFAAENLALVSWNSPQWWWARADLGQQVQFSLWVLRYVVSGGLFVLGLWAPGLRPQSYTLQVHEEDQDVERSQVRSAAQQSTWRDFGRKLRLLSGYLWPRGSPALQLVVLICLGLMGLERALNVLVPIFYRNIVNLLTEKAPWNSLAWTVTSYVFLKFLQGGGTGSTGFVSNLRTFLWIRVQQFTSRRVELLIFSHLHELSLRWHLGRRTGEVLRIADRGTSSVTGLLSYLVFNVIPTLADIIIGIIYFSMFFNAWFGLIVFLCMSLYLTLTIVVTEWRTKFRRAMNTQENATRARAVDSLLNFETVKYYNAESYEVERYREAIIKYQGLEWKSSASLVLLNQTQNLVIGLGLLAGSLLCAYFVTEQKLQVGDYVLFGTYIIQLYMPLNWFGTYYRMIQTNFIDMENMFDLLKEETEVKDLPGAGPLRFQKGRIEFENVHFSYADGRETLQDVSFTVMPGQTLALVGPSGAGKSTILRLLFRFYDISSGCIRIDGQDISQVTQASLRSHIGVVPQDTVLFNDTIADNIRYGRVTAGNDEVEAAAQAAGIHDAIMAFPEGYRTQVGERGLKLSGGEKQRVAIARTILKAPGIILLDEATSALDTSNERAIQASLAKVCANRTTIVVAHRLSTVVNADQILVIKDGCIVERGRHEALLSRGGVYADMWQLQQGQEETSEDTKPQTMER
# MsrA act: bovine MsrA enzyme activators, primary screen, biochemical, absorbance, HTS; Methionine sulfoxide reductase A (Bos taurus); purified bovine MsrA, absorbance read-out; activation, % at 10.6 µM; 360,000 tested, 0.3% active; in the data active = activation above about 7.5%;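 also: 0% = vehicle and 100% = reference activator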
# SMARCA2 act: SMARCA2 (BRM) function activators, primary screen, cell-based, luminescence, high throughput; activation, % at 9.1 µM; AID 652017, 2013; MG213 cells, MMTV-luciferase reporter, dexamethasone, overnight; 370,000 tested, 1% active; in the data active = activation above about 7.8%;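 also: 0% = vehicle wells and 100% = reference activator wells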
# MsrA inh: bovine MsrA enzyme inhibitors, primary screen, biochemical, absorbance, HTS. 360,000 tested, 0.75% active. purified bovine MsrA, absorbance read-out. inhibition, % at 15.5 µM. Methionine sulfoxide reductase A (Bos taurus); in the data active = inhibition above about 4.5%;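 also: 0% = vehicle wells with enzyme and 100% = reference inhibitor wells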
# MsrA activ conf: bovine MsrA activators, retest, confirmation, biochemical, absorbance, HTS; 1,000 tested, 12% active; shares compounds with MsrA act; purified bovine MsrA, absorbance read-out; activation, % at 10.6 µM; in the data active = activation above about 4%;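 also: enzyme coupled to thioredoxin and thioredoxin reductase with NADPH; 0% = vehicle wells and 100% = reference activator wells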
# Numbers without * were called inactive; i = inactive; . = no result given. This is a sample that favours compounds with a hit; in the whole collection about 2.1% have one here.
SMILES,ABCB6 inh 2,MsrA act,SMARCA2 act,MsrA inh,MsrA activ conf
CC(C)CNC(=O)C1CSCCS(=O)(=O)N1Cc1ccc(F)cc1 (centres undefined),.,.,6.3,.,.
O=C(NCc1ccccc1F)C1CC(=O)N(c2ccc3c(c2)OCCO3)C1 (centres undefined),97.0,9.5*,-1.5,-0.4,-1.8
CC(C)OC(=O)c1sc2nc(-c3ccccc3)ccc2c1N,90.0,8.8*,-2.3,1.4,-0.2
c1ccc2nc(-c3ccc4c(c3)OCO4)ccc2c1,103.0,-0.1,-0.9,2.0,.
Cc1ccc(N(C)c2nc(N)nc(N)c2N=O)cc1,.,.,-5.1,0.1,.
CC(=O)c1ccc(Nc2nc3ccc(C)cc3n3cnnc23)cc1,103.0,8.2*,-0.8,-0.8,-0.8
COc1ccc(S(=O)(=O)N2CCC(C(=O)N3CCOCC3)CC2)cc1Cl,99.0,8.0*,5.0,-0.3,-3.2
COc1ccc(CNC(=O)C2CCN(S(=O)(=O)c3ccc(Br)s3)CC2)cc1,98.0,-4.7,-1.6,-1.2,.
O=C(c1cccc([N+](=O)[O-])c1)c1cc2ccccc2o1,94.0,8.8*,0.3,0.7,0.2
CCOc1ccc(N2C(=O)CC(Sc3nc(-c4cccs4)cc(C(F)(F)F)c3C#N)C2=O)cc1 (centres undefined),133.0,10.3*,-2.4,2.4,-2.5
O=C(NC1CCCCN(Cc2ccc(OC(F)(F)F)cc2)C1=O)c1cccc(C(F)(F)F)c1 (centres undefined),.,.,-2.4,.,.
CCCCNC(=O)C[C@H]1C[C@@]2(C(=O)OC)C(=C[C@H](C3CCCC3)O[C@@H]2C)N(Cc2ccccc2)C1=O,.,.,3.0,0.9,.
CC(C)COc1ccc(C/C(N)=N/n2cnnc2)cc1,91.0,8.0*,-3.3,-1.0,-1.7
COc1ccc(N2CCN(C3CCN(S(=O)(=O)c4ccc(F)cc4)CC3)CC2)cc1,100.0,9.5*,-1.2,-0.3,-3.6
COc1cc2c(cc1OC)C(c1cc([N+](=O)[O-])ccc1O)NCC2 (centres undefined),99.0,9.0*,-2.5,0.1,-7.3
O=c1c2cc3cc4c(cc3nc2ncn1CCc1ccccc1)OCO4,.,.,-0.4,.,.
O=C1c2ccccc2C(Nc2ccc(F)c(Cl)c2)N1c1ccccn1 (centres undefined),100.0,-1.4,1.1,-0.6,.
CC(=O)c1cc(-c2ccc3c(c2)OCO3)c(=O)n2c1CCC2,.,.,-1.1,.,.
NS(=O)(=O)c1ccc(NC(=O)NC2CC(=O)N(c3ccc4c(c3)OCCO4)C2)cc1 (centres undefined),100.0,11.2*,2.5,-0.2,-2.2
O=C(Cn1nnc(-c2ccccc2F)n1)Nc1ccc(F)cc1F,.,.,-2.4,.,.
CSc1nnc(-c2cccn(Cc3ccccc3)c2=O)o1,103.0,-7.1,-0.5,1.9,.
C[C@@H]1CN([C@H](C)CO)C(=O)CCCn2nncc2CO[C@H]1CN(C)Cc1ccc2cccnc2c1,99.0,-1.8,4.9,0.1,.
CCOC(=O)C1CCCN(C/C=C/c2ccccc2[N+](=O)[O-])C1 (centres undefined),97.0,7.9*,-1.5,-0.4,-1.0
CN(CCc1ccccn1)C(=O)c1cc2ccccn2n1,.,.,-3.2,.,.
CCOc1ccc(NC(=O)CSCc2cnn(-c3ccccc3)c2-n2cccc2)cc1,100.0,8.8*,-1.6,-0.4,0.6
SMILES,ABCB6 inh 2,MsrA act,SMARCA2 act,MsrA inh,MsrA activ conf
COc1ccccc1OCc1ccc(C(=O)Nc2ccccc2)cc1,94.0,11.9*,-1.0,-0.1,1.2
O=S(=O)(Nc1ccccc1Cl)c1ccc(NS(=O)(=O)c2cccs2)cc1,94.0,7.7*,-1.9,-0.8,0.3
COc1ccccc1CNC(=S)Nc1ccc(F)cc1,101.0,-1.5,-0.8,-0.3,.
CCCC1=[N+](CC)CCn2c(C)ccc21,94.0,-6.2,-4.0,4.4,.
Cn1ccsc1=NC(=O)c1ccc([N+](=O)[O-])o1,84.0,8.8*,0.4,1.3,0.9
CN(C)c1ccc(C=c2c3ccccc3n3c2cc(-c2ccccc2)[n+]3C)cc1,i,9.8*,-10.9,2.1,1.4
O=C(C1CC(=O)N(c2ccc3c(c2)OCCO3)C1)N1CCN(c2ccccc2)CC1 (centres undefined),98.0,9.4*,-4.8,-0.1,0.4
CCN(C(=O)COC(=O)CCC(=O)c1ccc(Cl)cc1)c1c(N)n(Cc2ccccc2)c(=O)[nH]c1=O,106.0,7.7*,-3.6,-0.1,-2.2
c1ccc2cc(Cn3ccc4ccc(-c5ccc6ccn(Cc7ccc8ccccc8c7)c6c5)cc43)ccc2c1,.,.,0.9,.,.
O=C(Nc1ccccc1Cl)N1CCN(c2ccc3nnc(-c4ccccc4)n3n2)CC1,105.0,17.4*,.,.,-1.5
OCc1ccccc1-c1cccc2nccn12,104.0,-3.4,.,.,.
O=C(NC1CCCCN(Cc2cccc(C(F)(F)F)c2)C1=O)C1C2CC3CC(C2)CC1C3 (centres undefined),.,.,-0.9,.,.
Oc1ccc(/C=C/c2ccc3cccc(O)c3n2)cc1Br,105.0,-1.6,3.3,0.6,.
Cc1ccc2[nH]c3c(c2c1)CN(C(=O)CN1CCN(c2ccccn2)CC1)CC3,103.0,10.4*,-2.2,-0.8,4.0*
NC(=O)c1ccc(-c2noc(-c3ccccc3F)n2)cc1,91.0,-2.2,6.1,0.5,.
O=c1c2ccccc2sn1-c1ccccc1,108.0,12.4*,4.9,1.3,13.1*
CC(C)n1c(=S)[nH]c2scc(-c3cccs3)c2c1=O,97.0,8.0*,-3.1,1.2,-0.7
Cc1ccc(N=C2NC(=O)CC(C(=O)Nc3ccc4c(c3)OCO4)S2)cc1 (centres undefined),94.0,-2.7,1.8,0.6,.
NC(=S)NN=C1CSSC1,97.0,14.5*,.,.,23.4*
COc1cc(C)ccc1C(=O)N1CCC(Oc2cccnc2)CC1,.,.,-3.1,.,.
CC(C)CNc1nc(=S)nc(N(C)C)[nH]1,97.0,8.3*,-3.7,1.3,4.2*
CC1CCc2cc(F)ccc2N1C(=O)CCC(=O)O (centres undefined),101.0,9.8*,-4.2,-1.3,1.6
N#Cc1ccccc1NC(=O)CN1C(=O)NC(Cc2c[nH]c3ccccc23)C1=O (centres undefined),118.0,8.0*,5.1,-1.2,5.4*
O=C(Nc1cccc(-c2nc3cccnc3s2)c1)c1ccco1,97.0,0.5,1.4,0.2,.
COc1ccccc1CCn1cnc(-c2cccc(F)c2)c1CC(C)C,.,.,-8.2,0.1,.
COc1ccc(-c2c(C)nn3c(N4CCN(Cc5ccccc5)CC4)cc(C)nc23)cc1OC,97.0,8.3*,-2.4,-0.4,0.1
